Experimental data published in PubChem BioAssay (EPA / NIEHS).
Where “and” joins values, the source holds several entries; their conditions need not be identical. Identical values can stand only once. A structure can be active in one record and inactive in another. Calls of active or inactive are those of the source. The calls were made as follows: active = hit-call score of the fitted dose curve at least 0.9, where 1 is the maximum; inactive = score below 0.9.

These compounds were tested on BCL2L11 (gene 10018) (assay: LTEA_HepaRG_BCL2L11: Life Technologies and Expression Analysis (LTEA) Assay for Bcl-2 (BCL2L11) gene using HepaRG (AID 2283473)). Conditions: mRNA level, 48 h; actives raise or lower the signal.
Description: LTEA_HepaRG is a cell based, multiplexed-readout assay that uses HepaRG, a human liver cell line, with measurements taken at 48 hours after chemical dosing on a 96-well plate.LTEA_HepaRG_BCL2L11 is one of 102 assay component(s) measured in the LTEA HepaRG cell culture assay. It is a marker of Cell proliferation, survival, death.Data from the assay component LTEA_HepaRG_BCL2L11 was analyzed into 1 endpoint. This assay endpoint, LTEA_HepaRG_BCL2L11, was analyzed with bidirectional fitting relative to DMSO as the negative control and baseline of activity. Using a type of inducible reporter, measures of mRNA induction for gain or loss-of-signal activity can be used to understand regulation of transcription factor activity. To generalize the intended target to other relatable targets, this assay endpoint is annotated to the cell cycle intended target family, where the subfamily is Cell proliferation, survival, death.
A total of 1060 chemcials from the ToxCast library were tested in eight-point concentration-response experiments. Cell culture and cytotoxicity assays were conducted at Thermo Fisher Scientific's Custom Services facility (Madison, WI). A single lot of human HepaRG cells (Thermo Fisher Scientific, Frederick, MD) was used for the cell culture experiments. 96-well format collagen type I coated plates of human HepaRG cells were prepared using established methods. Briefly, cryopreserved HepaRG cells were thawed, plated at a density of approximately 100,000 cells/well in HepaRG Thaw, Plate, and General Purpose media (HPRG770, Thermo Fisher Scientific), and incubated for 48 hours. 0.5% DMSO was selected as vehicle control to balance the requisite need of DMSO in HepaRG cultures to maintain differentiation (for example, baseline metabolism, proportions of hepatocytes vs. cholangiocytes), while enabling further hepatic receptor pathway activation (for example, PXR and CAR) in response to chemical exposure. 48 hours after plating, the culture medium was replaced with HepaRG Serum-Free Incudtion Media. Cells were exposed to each test chemical in duplicate and maintained in CO2 incubators for another 48 hours. Chemical plates were thawed to room temperature and 200x concentrations of treatment groups were prepared. 8-point conentration-reponse curves were made with the highest exposure at 100 uM, followed by half-log dilutions, all in 0.5% DMSO. Each test plate contained variouse controls, induction positive controls (1mM phenobarbital), cytotoxicity positive controls ([…] aflatoxin B1), vehicle controls (0.5% DMSO), and total lysis controls (0.5% DMSO). Cell morphology images were taken using an Essen IncuCyte FLR automated microscope, with six 96-well plates imaged in about 24 minutes. Images were captured and exported and JPEG files. Spent culture media was transfered to black-well plates for the LDH assay, and remaining media was sorted at -80 C for later use. Cells were treated with RLT buffer and frozen until shipped for gene expression analysis. Total RNA was isolated from the cell suspension in 75 uL of Buffer RLT (Qiagen, Germantown, MD 20874) by Quintiles/Expression Analysis (Durham, NC) using a custom isolation procedure. Total RNA from each plate well was transferred to a preamplification plate. Fluidigm's 96.96 Dynamic ArrayTM (Fluidigm, Amsterdam, the Netherlands) technology was used for gene expression analyses by quantitative reverse transcription polymerase chain reaction (qRT-PCR, performed by Quintiles/Expression Analysis, Durham, NC)89. Standard TaqManTM Assays (Applied Biosystems/ThermoFisher Scientific, Foster City, CA) were used to assess the expression of 93 genes selected based on their selectivity and sensitivity to important hepatic receptors known to be modulated by environmental chemicals; importance in human hepatocyte functionality; and hepatotoxicity. […]
In the case of CCCCNC(=O)n1c(NC(=O)OC)nc2ccccc21, the outcome is reported as “inactive”. For COC(=O)c1ccccc1C(=O)OC, the outcome was “inactive”. For CC1COC(Cn2cncn2)(c2ccc(Oc3ccc(Cl)cc3)cc2Cl)O1 (stereo not given), the outcome was “inactive”. For COc1ccc(C(c2ccc(OC)cc2)C(Cl)(Cl)Cl)cc1, the outcome was “inactive”. With O=C(O)COc1nc(Cl)c(Cl)cc1Cl the outcome was “inactive”. With N#CC(CCc1ccc(Cl)cc1)(Cn1cncn1)c1ccccc1 (stereo not given) the outcome was “inactive”. For C#CCOS(=O)OC1CCCCC1Oc1ccc(C(C)(C)C)cc1 (stereo not given), the outcome was “inactive”. CCCN(CCC)c1c([N+](=O)[O-])cc(S(N)(=O)=O)cc1[N+](=O)[O-] was tested, and the AC50 was 95.3 µM (active) and 84.3 µM (active) and the outcome was “inactive”. CC1=C(C(=O)Nc2ccccc2)SCCO1 was tested, and the outcome was “inactive”. C=CC1(C)OC(=O)N(c2cc(Cl)cc(Cl)c2)C1=O (stereo not given) was tested, and the outcome was “inactive”. With COC(=O)C=C(C)OP(=O)(OC)OC the outcome was “inactive”. With CC(C)(C)c1ccc(CSc2cnn(C(C)(C)C)c(=O)c2Cl)cc1 the AC50 was 1.93 µM (active). With CCOP(=S)(OCC)SCn1c(=O)oc2cc(Cl)ccc21 the outcome was “inactive”. For COC(=O)C(C)Oc1ccc(Oc2ccc(Cl)cc2Cl)cc1 (stereo not given), the outcome was “inactive”. For COC(=O)N(OC)c1ccccc1COc1ccn(-c2ccc(Cl)cc2)n1, the AC50 was 20.5 µM (active). For CS/C(C)=N/OC(=O)N(C)SN(C)C(=O)O/N=C(\C)SC, the outcome was “inactive”. With OC(c1ccc(Cl)cc1)(c1cncnc1)c1ccccc1Cl (stereo not given) the outcome was “inactive”. With CN(C)C(=S)SSC(=S)N(C)C the outcome was “inactive”. In the case of CCOC(=O)C(Cl)Cc1cc(-n2nc(C)n(C(F)F)c2=O)c(F)cc1Cl (stereo not given), the outcome is reported as “inactive”. CCON=C(CC)C1=C(O)CC(c2c(C)cc(C)cc2C)CC1=O (stereo not given) was tested, and the outcome was “inactive”. For CCCCNC(=O)OCC#CI, the outcome was “inactive”. In the case of CCCCC(CC)COC(=O)c1ccccc1C(=O)OCC(CC)CCCC (stereo not given), the outcome is reported as “inactive”. In the case of CC(C)C1(C)N=C(c2nc3ccccc3cc2C(=O)O)NC1=O (stereo not given), the outcome is reported as “inactive”. COP(N)(=O)SC (stereo not given) was tested, and the outcome was “inactive”. O=C(Nc1ccccc1)Nc1ccnc(Cl)c1 was tested, and the outcome was “inactive”. In the case of C=CCC1=C(C)C(OC(=O)C2C(C=C(C)C)C2(C)C)CC1=O (stereo not given), the outcome is reported as “inactive”. With Fc1ccc(Oc2ccnc3cc(Cl)cc(Cl)c23)cc1 the outcome was “inactive”. For CCNc1nc(Cl)nc(NC(C)C)n1, the outcome was “inactive”. In the case of O=C(O)c1nc(Cl)ccc1Cl, the outcome is reported as “inactive”. For CON(C)C(=O)Nc1ccc(Cl)c(Cl)c1, the outcome was “inactive”. In the case of CCCCOC(=O)c1ccccc1C(=O)OCCCC, the outcome is reported as “inactive”. For COP(=S)(OC)Oc1nc(Cl)c(Cl)cc1Cl, the outcome was “inactive”. CNC(=O)ON=CC(C)(C)SC was tested, and the outcome was “inactive”. Cc1cc(Cl)ccc1OCC(=O)O was tested, and the outcome was “inactive”. For CCNc1nc(Cl)nc(NCC)n1, the outcome was “inactive”. With CCCC1COC(Cn2cncn2)(c2ccc(Cl)cc2Cl)O1 (stereo not given) the outcome was “inactive”. In the case of CC(Oc1ccc(Cl)cc1Cl)C(=O)O (stereo not given), the outcome is reported as “inactive”. With CCOc1cc(Oc2ccc(C(F)(F)F)cc2Cl)ccc1[N+](=O)[O-] the outcome was “inactive”. With C=CCC1=C(C)[C@@H](OC(=O)[C@@H]2[C@@H](C=C(C)C)C2(C)C)CC1=O the outcome was “inactive”.
